# Laboratory results from article PMC7862700, “An all-to-all approach to the identification of sequence-specific readers for epigenetic DNA modifications on cytosine”.
# Assays:
# Experiment in all cases: DAPPL (digital affinity profiling via proximity ligation, sequencing); 10 mM Tris-HCl pH 7.5, 50 mM NaCl, 1 mM DTT, 4% glycerol, room temperature, 30 min; GST-TFs on glutathione beads, 16-mer random dsDNA library, 0.1% formaldehyde crosslink after washing; high values mean tight binding
# FEV = target: T1, FEV (Homo sapiens, UniProt Q99581 1-238); details: protein: recombinant; tags: N-terminal GST; dsDNA, one strand shown
# T1 sequence: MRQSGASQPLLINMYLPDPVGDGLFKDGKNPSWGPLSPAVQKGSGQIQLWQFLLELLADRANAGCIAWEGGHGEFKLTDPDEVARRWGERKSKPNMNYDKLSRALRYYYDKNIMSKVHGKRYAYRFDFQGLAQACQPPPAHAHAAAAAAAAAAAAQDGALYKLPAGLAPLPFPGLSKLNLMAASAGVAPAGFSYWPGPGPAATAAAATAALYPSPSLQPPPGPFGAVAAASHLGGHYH
# Procedure, shortened: (§1)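 In yeast, human transcription factors were expressed with a GST fusion, then pulled down on glutathione beads and given DNA barcodes. Pooled with a tag-only sample, they were exposed to 200 nmole of a 16-mer random double-stranded DNA library (Tris/NaCl/DTT/glycerol buffer, room temperature, 30 min), washed, crosslinked with 0.1% formaldehyde, proximity-ligated using BsaI/T4 ligase for 1 h at 37 °C, PCR-amplified and read on an Illumina NextSeq500. Each hexamer's frequency of reads for a factor, divided by the matching frequency for the tag-only sample, gives the binding signal.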
# ETV5 = ETV5 (Homo sapiens, UniProt P41161 1-510); details: protein: recombinant; tags: N-terminal GST; dsDNA, one strand shown
# Sequence of ETV5 (P41161 whole entry): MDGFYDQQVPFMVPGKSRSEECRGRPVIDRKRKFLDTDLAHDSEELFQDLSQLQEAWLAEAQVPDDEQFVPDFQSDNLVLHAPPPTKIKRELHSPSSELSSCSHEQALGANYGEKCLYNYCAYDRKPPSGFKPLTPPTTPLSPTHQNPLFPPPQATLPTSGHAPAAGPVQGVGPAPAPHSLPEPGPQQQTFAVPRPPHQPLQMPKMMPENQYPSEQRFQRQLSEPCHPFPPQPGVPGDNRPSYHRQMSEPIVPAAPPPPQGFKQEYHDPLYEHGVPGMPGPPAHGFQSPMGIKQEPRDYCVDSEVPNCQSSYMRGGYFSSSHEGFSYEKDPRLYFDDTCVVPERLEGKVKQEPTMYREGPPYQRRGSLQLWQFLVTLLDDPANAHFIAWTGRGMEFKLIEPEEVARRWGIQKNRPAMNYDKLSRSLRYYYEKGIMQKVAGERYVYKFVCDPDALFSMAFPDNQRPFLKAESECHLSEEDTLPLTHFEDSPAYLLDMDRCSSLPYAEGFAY
# Procedure, shortened: as §1
# HSF1 = HSF1 (Homo sapiens, UniProt Q00613 1-529); details: protein: recombinant; tags: N-terminal GST; chain copies: 3; dsDNA, one strand shown
# Sequence of HSF1 (Q00613 whole entry): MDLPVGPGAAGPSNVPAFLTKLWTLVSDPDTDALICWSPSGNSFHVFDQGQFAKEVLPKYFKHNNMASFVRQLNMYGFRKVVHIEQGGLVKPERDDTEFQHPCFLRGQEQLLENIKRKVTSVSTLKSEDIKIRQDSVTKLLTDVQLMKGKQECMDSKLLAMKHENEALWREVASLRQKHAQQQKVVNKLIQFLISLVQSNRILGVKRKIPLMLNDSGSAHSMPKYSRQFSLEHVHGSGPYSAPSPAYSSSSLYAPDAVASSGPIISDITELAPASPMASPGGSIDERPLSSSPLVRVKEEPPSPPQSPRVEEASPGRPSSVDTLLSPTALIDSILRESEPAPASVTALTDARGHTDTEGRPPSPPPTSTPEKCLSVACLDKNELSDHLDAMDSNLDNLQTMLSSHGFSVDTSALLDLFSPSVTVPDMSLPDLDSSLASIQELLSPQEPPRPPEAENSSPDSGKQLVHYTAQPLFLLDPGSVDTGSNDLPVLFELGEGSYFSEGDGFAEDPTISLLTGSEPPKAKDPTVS
# Procedure, shortened: as §1
# SPIC = target: T2, SPIC (Homo sapiens, UniProt Q8N5J4 1-248); details: protein: recombinant; tags: N-terminal GST; dsDNA, one strand shown
# T2 sequence: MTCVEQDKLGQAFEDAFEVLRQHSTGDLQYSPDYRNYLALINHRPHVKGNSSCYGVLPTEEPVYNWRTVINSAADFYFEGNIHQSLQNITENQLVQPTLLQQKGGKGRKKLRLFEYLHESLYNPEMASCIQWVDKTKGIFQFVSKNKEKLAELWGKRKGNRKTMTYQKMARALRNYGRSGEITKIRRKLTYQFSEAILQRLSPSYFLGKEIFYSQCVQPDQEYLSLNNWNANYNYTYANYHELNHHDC
# Procedure, shortened: as §1
# ELF4 = ELF4 (Homo sapiens, UniProt Q99607 1-663); details: protein: recombinant; tags: N-terminal GST; dsDNA, one strand shown
# Sequence of ELF4 (Q99607 whole entry): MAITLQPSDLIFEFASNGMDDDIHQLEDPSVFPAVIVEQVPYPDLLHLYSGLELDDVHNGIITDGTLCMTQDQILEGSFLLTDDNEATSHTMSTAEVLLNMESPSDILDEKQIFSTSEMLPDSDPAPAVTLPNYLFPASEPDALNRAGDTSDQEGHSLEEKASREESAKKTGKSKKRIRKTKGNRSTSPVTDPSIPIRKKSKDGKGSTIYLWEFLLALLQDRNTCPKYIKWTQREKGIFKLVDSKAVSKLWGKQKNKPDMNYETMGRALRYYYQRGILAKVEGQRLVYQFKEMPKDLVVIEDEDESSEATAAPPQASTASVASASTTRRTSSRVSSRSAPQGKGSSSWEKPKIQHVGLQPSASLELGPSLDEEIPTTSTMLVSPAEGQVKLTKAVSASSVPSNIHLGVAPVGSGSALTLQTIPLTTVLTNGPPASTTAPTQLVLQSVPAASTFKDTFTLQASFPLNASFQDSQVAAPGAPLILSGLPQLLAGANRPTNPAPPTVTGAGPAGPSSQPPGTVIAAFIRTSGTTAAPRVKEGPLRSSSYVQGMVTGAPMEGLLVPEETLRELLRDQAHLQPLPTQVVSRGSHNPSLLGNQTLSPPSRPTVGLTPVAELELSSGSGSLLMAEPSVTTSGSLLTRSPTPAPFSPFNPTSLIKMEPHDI
# Procedure, shortened: as §1
# ELK4 = target: T3, ELK4 (Homo sapiens, UniProt P28324-2 1-405); details: protein: recombinant; tags: N-terminal GST; dsDNA, one strand shown
# T3 sequence: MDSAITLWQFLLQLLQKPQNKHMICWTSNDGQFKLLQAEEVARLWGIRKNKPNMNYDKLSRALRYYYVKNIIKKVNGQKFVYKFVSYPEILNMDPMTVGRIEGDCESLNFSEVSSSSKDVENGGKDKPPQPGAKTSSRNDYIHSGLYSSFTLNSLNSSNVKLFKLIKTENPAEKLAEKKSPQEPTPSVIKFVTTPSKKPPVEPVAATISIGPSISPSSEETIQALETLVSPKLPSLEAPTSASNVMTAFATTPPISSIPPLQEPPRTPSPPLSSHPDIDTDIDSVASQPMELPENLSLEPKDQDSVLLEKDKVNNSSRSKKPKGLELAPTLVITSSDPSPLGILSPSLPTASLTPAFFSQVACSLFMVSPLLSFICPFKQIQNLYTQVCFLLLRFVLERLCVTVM
# Procedure, shortened: as §1
# ETV2 = target: T4, ETV2 (Homo sapiens, UniProt O00321 1-342); details: protein: recombinant; tags: N-terminal GST; dsDNA, one strand shown
# T4 sequence: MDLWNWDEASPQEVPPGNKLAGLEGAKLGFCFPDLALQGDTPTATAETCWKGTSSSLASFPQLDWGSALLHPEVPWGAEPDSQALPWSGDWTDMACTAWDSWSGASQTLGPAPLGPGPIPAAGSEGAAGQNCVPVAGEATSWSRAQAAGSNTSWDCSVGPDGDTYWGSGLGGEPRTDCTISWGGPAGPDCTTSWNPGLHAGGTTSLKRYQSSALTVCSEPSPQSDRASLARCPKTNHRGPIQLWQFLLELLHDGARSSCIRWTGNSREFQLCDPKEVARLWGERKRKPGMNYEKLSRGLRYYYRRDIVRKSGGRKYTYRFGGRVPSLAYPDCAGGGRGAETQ
# Procedure, shortened: as §1
# ELF3 = target: T5, ELF3 (Homo sapiens, UniProt P78545 1-371); details: protein: recombinant; tags: N-terminal GST; dsDNA, one strand shown
# T5 sequence: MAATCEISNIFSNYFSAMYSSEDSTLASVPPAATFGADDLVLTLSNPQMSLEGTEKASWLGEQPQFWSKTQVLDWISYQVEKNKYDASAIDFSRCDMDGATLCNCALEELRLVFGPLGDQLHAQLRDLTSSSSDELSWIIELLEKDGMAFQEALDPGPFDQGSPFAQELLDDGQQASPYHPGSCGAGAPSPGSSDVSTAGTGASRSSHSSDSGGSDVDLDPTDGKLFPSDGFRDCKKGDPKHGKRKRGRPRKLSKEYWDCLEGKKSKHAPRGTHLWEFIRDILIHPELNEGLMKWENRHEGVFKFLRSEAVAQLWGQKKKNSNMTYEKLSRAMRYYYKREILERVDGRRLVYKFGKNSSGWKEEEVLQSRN
# Procedure, shortened: as §1
# CRX = CRX (Homo sapiens, UniProt O43186 1-299); details: protein: recombinant; tags: N-terminal GST; dsDNA, one strand shown
# Sequence of CRX (O43186 whole entry): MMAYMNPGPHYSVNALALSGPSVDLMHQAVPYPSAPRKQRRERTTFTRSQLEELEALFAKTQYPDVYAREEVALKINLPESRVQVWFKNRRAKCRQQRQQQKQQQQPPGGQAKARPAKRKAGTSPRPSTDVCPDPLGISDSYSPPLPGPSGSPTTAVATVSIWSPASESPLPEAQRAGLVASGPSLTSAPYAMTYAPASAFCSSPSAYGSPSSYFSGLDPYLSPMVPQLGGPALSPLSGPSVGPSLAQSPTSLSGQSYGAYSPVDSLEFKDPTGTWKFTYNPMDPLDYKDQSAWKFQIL
# Procedure, shortened: as §1
# ETV1 = ETV1 (Homo sapiens, UniProt P50549 1-477); details: protein: recombinant; tags: N-terminal GST; dsDNA, one strand shown
# Sequence of ETV1 (P50549 whole entry): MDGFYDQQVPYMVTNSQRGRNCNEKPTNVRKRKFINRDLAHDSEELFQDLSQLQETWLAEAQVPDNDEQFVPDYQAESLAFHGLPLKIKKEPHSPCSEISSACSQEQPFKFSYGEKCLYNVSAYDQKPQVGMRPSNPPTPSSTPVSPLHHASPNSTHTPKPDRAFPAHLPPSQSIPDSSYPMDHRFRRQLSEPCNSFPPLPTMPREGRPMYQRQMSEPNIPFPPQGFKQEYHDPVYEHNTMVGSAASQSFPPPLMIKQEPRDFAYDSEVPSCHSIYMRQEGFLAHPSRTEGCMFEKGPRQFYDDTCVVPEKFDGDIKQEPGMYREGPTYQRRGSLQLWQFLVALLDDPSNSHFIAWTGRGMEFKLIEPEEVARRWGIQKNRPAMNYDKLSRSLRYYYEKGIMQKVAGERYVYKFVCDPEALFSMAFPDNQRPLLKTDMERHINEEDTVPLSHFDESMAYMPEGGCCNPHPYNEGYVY
# Procedure, shortened: as §1
# ERF = target: T6, ERF (Homo sapiens, UniProt P50548 1-548); details: protein: recombinant; tags: N-terminal GST; dsDNA, one strand shown
# T6 sequence: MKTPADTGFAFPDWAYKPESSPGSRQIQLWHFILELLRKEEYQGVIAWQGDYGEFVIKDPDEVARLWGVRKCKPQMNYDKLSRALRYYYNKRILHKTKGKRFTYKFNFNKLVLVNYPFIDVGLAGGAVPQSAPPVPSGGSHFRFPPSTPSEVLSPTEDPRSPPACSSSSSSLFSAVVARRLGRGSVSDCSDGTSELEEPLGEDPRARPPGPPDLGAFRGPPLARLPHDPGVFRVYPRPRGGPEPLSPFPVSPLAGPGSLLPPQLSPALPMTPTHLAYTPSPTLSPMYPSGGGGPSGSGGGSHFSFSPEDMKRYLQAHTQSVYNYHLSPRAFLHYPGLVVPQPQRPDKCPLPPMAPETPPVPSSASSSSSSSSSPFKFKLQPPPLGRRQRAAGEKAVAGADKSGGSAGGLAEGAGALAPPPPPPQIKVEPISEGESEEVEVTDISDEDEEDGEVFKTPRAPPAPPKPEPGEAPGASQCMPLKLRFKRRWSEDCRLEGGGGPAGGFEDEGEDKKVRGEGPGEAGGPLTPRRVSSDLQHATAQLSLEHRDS
# Procedure, shortened: as §1
# ETV3L = target: T7, ETV3L (Homo sapiens, UniProt Q6ZN32 1-361); details: protein: recombinant; tags: N-terminal GST; dsDNA, one strand shown
# T7 sequence: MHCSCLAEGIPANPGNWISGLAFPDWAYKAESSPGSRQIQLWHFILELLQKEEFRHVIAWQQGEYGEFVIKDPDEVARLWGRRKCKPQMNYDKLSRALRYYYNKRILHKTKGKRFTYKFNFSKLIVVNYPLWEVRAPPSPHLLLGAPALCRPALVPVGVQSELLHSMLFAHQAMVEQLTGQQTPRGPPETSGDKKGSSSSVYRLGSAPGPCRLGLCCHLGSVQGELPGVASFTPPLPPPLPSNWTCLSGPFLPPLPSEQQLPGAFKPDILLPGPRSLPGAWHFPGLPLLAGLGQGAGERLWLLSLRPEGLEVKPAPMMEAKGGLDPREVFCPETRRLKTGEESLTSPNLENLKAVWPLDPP
# Procedure, shortened: as §1
# ETS2 = target: T8, ETS2 (Homo sapiens, UniProt P15036 1-469); details: protein: recombinant; tags: N-terminal GST; dsDNA, one strand shown
# T8 sequence: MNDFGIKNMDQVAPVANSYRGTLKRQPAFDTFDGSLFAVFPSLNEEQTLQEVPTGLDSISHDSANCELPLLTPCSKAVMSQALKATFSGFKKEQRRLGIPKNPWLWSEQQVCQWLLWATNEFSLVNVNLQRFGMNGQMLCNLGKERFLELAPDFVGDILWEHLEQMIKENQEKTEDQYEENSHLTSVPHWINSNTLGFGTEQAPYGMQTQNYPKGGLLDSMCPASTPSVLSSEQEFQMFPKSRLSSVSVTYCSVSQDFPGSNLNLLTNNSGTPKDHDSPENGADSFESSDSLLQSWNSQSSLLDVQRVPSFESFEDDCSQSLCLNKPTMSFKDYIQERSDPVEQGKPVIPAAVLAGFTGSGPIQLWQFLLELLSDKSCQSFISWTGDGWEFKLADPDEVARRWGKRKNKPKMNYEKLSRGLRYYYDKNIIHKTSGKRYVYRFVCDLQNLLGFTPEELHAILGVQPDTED
# Procedure, shortened: as §1
# SPDEF = target: T9, SPDEF (Homo sapiens, UniProt O95238 1-335); details: protein: recombinant; tags: N-terminal GST; dsDNA, one strand shown
# T9 sequence: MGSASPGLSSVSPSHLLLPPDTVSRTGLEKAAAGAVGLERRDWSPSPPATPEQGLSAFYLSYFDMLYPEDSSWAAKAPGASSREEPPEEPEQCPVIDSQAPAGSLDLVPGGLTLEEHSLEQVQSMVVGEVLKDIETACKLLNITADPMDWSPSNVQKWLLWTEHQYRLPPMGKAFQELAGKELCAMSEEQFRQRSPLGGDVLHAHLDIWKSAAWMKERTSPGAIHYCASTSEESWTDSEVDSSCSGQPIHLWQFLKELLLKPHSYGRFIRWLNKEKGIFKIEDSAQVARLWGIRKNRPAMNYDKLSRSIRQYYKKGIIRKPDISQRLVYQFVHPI
# Procedure, shortened: as §1
# ETV7 = target: T10, ETV7 (Homo sapiens, UniProt Q9Y603 1-341); details: protein: recombinant; tags: N-terminal GST; dsDNA, one strand shown
# T10 sequence: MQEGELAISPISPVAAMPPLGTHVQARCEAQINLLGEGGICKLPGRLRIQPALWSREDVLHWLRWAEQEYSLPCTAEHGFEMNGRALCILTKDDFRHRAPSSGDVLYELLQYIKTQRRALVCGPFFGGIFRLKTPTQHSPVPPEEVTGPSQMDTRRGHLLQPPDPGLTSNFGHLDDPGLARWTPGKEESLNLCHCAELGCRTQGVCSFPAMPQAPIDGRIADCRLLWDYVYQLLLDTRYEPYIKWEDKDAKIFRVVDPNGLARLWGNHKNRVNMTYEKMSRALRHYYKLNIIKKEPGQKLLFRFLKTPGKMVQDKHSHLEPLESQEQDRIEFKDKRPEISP
# Procedure, shortened: as §1
# ELF5 = target: T11, ELF5 (Homo sapiens, UniProt Q9UKW6-2 1-255); details: protein: recombinant; tags: N-terminal GST; dsDNA, one strand shown
# T11 sequence: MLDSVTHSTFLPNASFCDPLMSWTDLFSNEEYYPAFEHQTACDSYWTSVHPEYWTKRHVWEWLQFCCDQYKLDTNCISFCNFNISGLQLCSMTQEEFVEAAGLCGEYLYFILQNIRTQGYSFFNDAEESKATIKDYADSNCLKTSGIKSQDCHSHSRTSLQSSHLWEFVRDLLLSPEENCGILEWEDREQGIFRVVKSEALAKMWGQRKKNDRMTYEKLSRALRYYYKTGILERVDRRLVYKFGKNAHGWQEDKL
# Procedure, shortened: as §1
# ETV3 = target: T12, ETV3 (Homo sapiens, UniProt P41162-2 1-143); details: protein: recombinant; tags: N-terminal GST; dsDNA, one strand shown
# T12 sequence: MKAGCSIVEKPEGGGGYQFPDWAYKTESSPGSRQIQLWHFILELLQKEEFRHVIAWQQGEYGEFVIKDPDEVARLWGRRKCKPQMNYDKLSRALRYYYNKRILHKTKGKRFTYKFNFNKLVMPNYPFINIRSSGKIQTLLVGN
# Procedure, shortened: as §1
# ETV6 = ETV6 (Homo sapiens, UniProt P41212 1-452); details: protein: recombinant; tags: N-terminal GST; dsDNA, one strand shown
# Sequence of ETV6 (P41212 whole entry): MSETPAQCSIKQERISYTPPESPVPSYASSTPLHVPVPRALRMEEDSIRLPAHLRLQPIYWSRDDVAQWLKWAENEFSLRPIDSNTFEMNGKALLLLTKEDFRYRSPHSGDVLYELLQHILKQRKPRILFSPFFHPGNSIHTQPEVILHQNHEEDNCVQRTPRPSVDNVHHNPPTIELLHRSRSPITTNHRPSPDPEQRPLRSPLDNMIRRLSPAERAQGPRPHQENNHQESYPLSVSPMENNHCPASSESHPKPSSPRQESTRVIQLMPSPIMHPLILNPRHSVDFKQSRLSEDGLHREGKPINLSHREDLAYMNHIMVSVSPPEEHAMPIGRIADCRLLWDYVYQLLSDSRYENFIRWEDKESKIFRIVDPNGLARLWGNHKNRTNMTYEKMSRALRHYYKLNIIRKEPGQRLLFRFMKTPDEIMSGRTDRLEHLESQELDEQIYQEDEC
# Procedure, shortened: as §1
sequence,measurement,setting,value
ATTCGA,binding signal,FEV,"1.27 fold enrichment (6-mer frequency, TF over GST control)"
same,binding signal,ETV5,"1.28 fold enrichment (6-mer frequency, TF over GST control)"
same,binding signal,HSF1,"2.51 fold enrichment (6-mer frequency, TF over GST control)"
same,binding signal,SPIC,"1.41 fold enrichment (6-mer frequency, TF over GST control)"
same,binding signal,ELF4,"1.38 fold enrichment (6-mer frequency, TF over GST control)"
same,binding signal,ELK4,"1.2 fold enrichment (6-mer frequency, TF over GST control)"
same,binding signal,ETV2,"1.37 fold enrichment (6-mer frequency, TF over GST control)"
same,binding signal,ELF3,"1.55 fold enrichment (6-mer frequency, TF over GST control)"
same,binding signal,CRX,"1.63 fold enrichment (6-mer frequency, TF over GST control)"
same,binding signal,ETV1,"1.3 fold enrichment (6-mer frequency, TF over GST control)"
same,binding signal,ERF,"1.29 fold enrichment (6-mer frequency, TF over GST control)"
same,binding signal,ETV3L,"1.47 fold enrichment (6-mer frequency, TF over GST control)"
same,binding signal,ETS2,"1.31 fold enrichment (6-mer frequency, TF over GST control)"
same,binding signal,SPDEF,"1.28 fold enrichment (6-mer frequency, TF over GST control)"
same,binding signal,ETV7,"1.28 fold enrichment (6-mer frequency, TF over GST control)"
same,binding signal,ELF5,"1.24 fold enrichment (6-mer frequency, TF over GST control)"
same,binding signal,ETV3,"1.22 fold enrichment (6-mer frequency, TF over GST control)"
same,binding signal,ETV6,"1.23 fold enrichment (6-mer frequency, TF over GST control)"
